High-throughput results (PubChem)
FMDV inh: foot and mouth disease virus antiviral activity. FMDV antiviral cell-based qHTS. Potency, µM (highest dose often 57.9 µM), without a hit: at the top dose activity change, negative = inhibition, hits mostly inhibitors. 1.2% of 410,000 active. AID 1159524; calls by dose curve; tested in HEK293T cells; note: read-out not given here; potency is the fitted concentration of half-maximal effect; nearly all actives have a fitted effect of over 45% in size
Marburg entry inh: inhibitors of Marburg virus binding or cell entry. Marburg virus pseudotyped entry inhibition, cell reporter. Potency, µM (top dose mostly 37.8 µM), without a hit: at the top dose activity change, negative = inhibition, most hits filed as inhibitors. 1.8% of 300,000 active; calls by dose curve; tested in HEK293 cells; note: potency is the fitted concentration of half-maximal effect
HCMV antiviral: human cytomegalovirus inhibition; HFF cells, HCMV-luciferase reporter, 72 h; active compounds read low; activity change, negative = inhibition, % at 57.5 µM; 4.5% of 410,000 active; in the data active = activity change below about -60%; inconclusive = no clear call, values can overlap the other calls; inactive = above about -39%
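Two-dose cell screen: HFF monolayers treated with compounds and infected with luciferase-expressing HCMV at 1 PFU/cell, 72 h at 37C, then lysed for luciferase measurement.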
VACV mCherry inh: vaccinia inhibition (mCherry reporter) | Vaccinia virus mCherry reporter infection, fluorescence | Potency, µM (doses to about 36.5 µM), without a hit: at the highest dose activity change, negative = inhibition, actives largely listed as inhibitors | 0.63% of 310,000 active | AID 720579; calls by dose curve; tested in A549 cells; note: potency is the fitted concentration of half-maximal effect; nearly all actives have a fitted effect of over 35% in size
Vaccinia Venus: vaccinia inhibition (Venus reporter); 0.46% of 330,000 active; Vaccinia virus Venus reporter expression, fluorescence; Potency, µM (doses to about 36.5 µM), for the others: at the highest dose activity change, negative = inhibition, hits mostly inhibitors; calls by dose curve; tested in A549 cells; note: potency is the fitted concentration of half-maximal effect; nearly all actives have a fitted effect of over 30% in size
LASV entry inh: Lassa virus entry inhibition | Lassa virus pseudotype entry inhibition, cell reporter | Potency, µM (top dose mostly 37.9 µM), for inactives: at the top dose activity change, negative = inhibition, hits mostly inhibitors | 1.2% of 300,000 active | AID 540256; calls by dose curve; tested in HEK293 cells; note: potency is the fitted concentration of half-maximal effect; nearly all actives have a fitted effect of over 50% in size
An asterisk follows results filed as active; i = inactive; ? = inconclusive; . = not tested or not shown; [ ] = remark or other dose. In the library only some 6.5% were active in any assay of this set; here they are far more common. % is set by controls: 0 for no effect and ±100 for the full control effect.

SMILES	FMDV inh	Marburg entry inh	HCMV antiviral	VACV mCherry inh	Vaccinia Venus	LASV entry inh
CCN(CC)S(=O)(=O)c1ccc(C(C)NC(=O)Cc2c[nH]c3ccccc23)cc1 (stereo not drawn)	-22.0%	-19.3%	14.4	-1.3%	-9.5%	2.59µM*
O=C(C[C@H]1C[C@H](C(=O)N2CCOCC2)[C@@]2(CCC3CCCC3)c3[nH]c4cc(-c5ccco5)ccc4c3CCN2C1=O)NCCCn1ccnc1	-10.1%	.	-89.9*	-28.8%	10µM*	.
COc1ccc(-c2ccc(C(=O)N(C)Cc3csc(C)n3)c(N3CCC(N4CCc5ccccc5C4)CC3)n2)cc1	51.7%	.	.	-8.9%	9.8%	.
COc1ccc(CCNC(=O)c2nnn(-c3ccc4c(c3)OCCO4)c2N)cc1OC	3.55µM*	?	-75.3*	.	.	?
Cc1ccc(NC(=O)c2ccccc2NS(=O)(=O)c2ccc(Cl)s2)cc1S(=O)(=O)N1CCOCC1	?	?	-82.1*	-23.4%	?	?
CC(C)Cc1nc(Cl)c(C#N)c2c1CCCC2	-31.7%	.	-75.5*	.	.	.
COc1ccc(-c2cn3nc(N4CCC(C(=O)Nc5cc(Cl)ccc5C)CC4)sc3n2)cc1	17.0%	.	?	-12.7%	-16.6%	17.2%[46.1 µM]
CC[C@@]1(C(=O)OC)N[C@H](CN(C)C(=O)Nc2ccc(F)cc2)[C@@H]2C(=O)N(C)C(=O)[C@@H]21	-1.0%	.	4.3	i	0.3%	.
Cc1ccc(NC(CNS(=O)(=O)c2ccc(Cl)cc2)c2ccccc2)cc1 (stereo not drawn)	-12.0%	?	-79.6*	-28.4%	?	?
CSc1nc(N(C)NC(=O)c2ccc(Cl)cc2)c2ccccc2n1	0.0%	?	-65.4*	-19.1%	?	?
CCCCCc1ccc(OCCCC[n+]2cccc(C)c2)c(CCCCC)c1	?	?	-101.5*	?	?	?
CCOc1ccccc1-n1c(=S)sc2c(=O)n(-c3ccc(C)cc3)c(=S)[nH]c21	1.5%	?	12.2	-1.0%	-21.2%	?
COc1ccc(C(C(=O)NC(C)(C)C)N(CCc2ccccc2)C(=O)CCC(=O)Nc2cc(C)on2)cc1 (stereo not drawn)	34.8%	8.91µM*	0.7	-22.5%	-23.0%	-3.8%
Cc1ccc(C(NC(=O)N2CCCCC2)=C(Cl)Cl)cc1F	?	-10.1%	-79.7*	.	.	1.9%
CCc1ccccc1NC(=O)Cn1nc(C)c2nn(-c3ccc(Cl)cc3)c(C)c2c1=O	?	.	53.7	-25.9%	-13.0%	-2.0%[46.1 µM]
COc1ccc(N2CCN(S(=O)(=O)CCNC(=O)Cc3ccc(Cl)cc3)CC2)cc1	1.8%	.	49.0	-11.0%	-1.5%	0.0%[46.1 µM]
Cc1ccnc(NC(=O)c2sc3ccccc3c2Cl)c1	?	1.58µM*	14.8	-5.1%	-11.3%	?
COc1ccc(-n2ncc3c(NC(C)(C)CO)ncnc32)cc1	-7.4%	.	-6.0	i	-12.7%	-1.8%[46.1 µM]
Fc1ccccc1CNC(=S)Nc1cccc(C(F)(F)F)c1	-5.5%	?	-78.5*	?	?	?
Cc1ccc(-n2[nH]c(C)c(/C=N/c3ccccn3)c2=O)cc1	.	1.2%	-0.6	i	-17.2%	9.1%
COc1ccc2c(c1)[C@@H](NCc1nccs1)[C@H](C)[C@@H](c1ccccc1)N2C(=O)NC(C)C	.	.	-8.8	.	.	.
Oc1ccc(N2CCN(C(=S)NCCc3ccccc3)CC2)cc1	65.3%	?	-70.1*	3.5%[1.46 µM]	?	?
COC1C(O)C(C)OC(OC2CCC3(C)C(CCC4C3C(O)CC3(C)C(C5=CC(=O)OC5)CCC43O)C2)C1O (stereo not drawn)	-20.8%	?	-99.5*	0.251µM*	0.355µM*	?
Cc1ccc(NC(=O)Cn2c(=O)n(CCC(=O)NCc3ccccc3Cl)c(=O)c3ccccc32)cc1	-13.3%	-21.1%[46.1 µM]	-86.1*	-2.3%	-11.2%	4.3%[46.1 µM]
CC(=O)N1CCC[C@H]1C(=O)NCC1Cc2cc(C)cc(-c3ccc(Cl)cc3)c2O1 (stereo partly drawn)	-3.7%	.	.	-17.2%	-10.0%	.
SMILES	FMDV inh	Marburg entry inh	HCMV antiviral	VACV mCherry inh	Vaccinia Venus	LASV entry inh
CC(=O)c1cccc(NC(=O)c2ccccc2OCc2ccc(F)cc2)c1	-9.9%	?	-34.6	-16.1%	-8.5%	-5.2%[46.1 µM]
COc1ccc(-c2cn3cccnc3n2)cc1NC(=O)c1ccccc1C(F)(F)F	12.3%	.	?	-9.5%	-11.0%	22.3%[46.1 µM]
CC12CCC(C(=O)N(CCCN3CCN(Cc4ccccc4)CC3)C1=O)C2(C)C (stereo not drawn)	-20.6%	?	-90.3*	-1.6%	0.7%	16.8%
O=C(CCN1C(=O)c2ccccc2C1=O)Nc1sc2c(c1C(=O)NCC1CCCO1)CCC2 (stereo not drawn)	-11.9%	21.8%	-32.2	-13.8%	-10.7%	?
Cc1oc(-c2ccc(C(=O)NCCN(C)C)cc2)nc1CS(=O)(=O)c1ccccc1	-16.5%	.	-69.6*	-2.4%	-9.6%	?
COc1ccc([C@H]2CC(=O)c3sc(N)nc3C2)cc1	.	-2.1%[46.1 µM]	.	.	.	.
CCCCCc1c(C)nc(Nc2ccc(F)cc2)[nH]c1=O	?	?	-70.1*	i	-17.8%	-6.9%
CC(=O)/C(C#N)=C1\NC(=O)C(Cc2ccccc2)S1 (stereo not drawn)	59.5%	2.51µM*	-99.3*	?	118.7%	?
O=C(CCCOc1ccccc1)Nc1nc2ccccc2[nH]1	59.7%	?	25.5	-14.3%	-12.3%	-0.6%
O=C(Nc1cc(S(=O)(=O)N2CCOCC2)ccc1N1CCOCC1)c1ccc([N+](=O)[O-])s1	-19.6%	.	?	.	.	.
CN(C)c1ccc(CNS(=O)(=O)c2ccc3[nH]c4c(c3c2)CCCCC4)cc1	3.0%	.	-64.9*	-14.8%	-8.4%	?
O=C(COc1ccc(Cl)cc1)NNC(=O)c1ccccn1	-6.2%	-25.2%	15.7	-13.9%	-11.4%	-22.8%
Cc1nnsc1C(=O)Oc1ccccc1Cl	-9.2%	?	-1.0	-13.9%	-5.3%	23.0%[46.1 µM]
Cc1cc(C)c(Cn2c3ccccc3c3cnn(CC(=O)NCC(C)c4ccccc4)c(=O)c32)c(C)c1 (stereo not drawn)	-3.2%	?	-2.0	?	?	-5.3%[46.1 µM]
Cc1cc(C)nc(NC(=NCCc2c[nH]c3ccccc23)NC(=O)Nc2cccc([N+](=O)[O-])c2)n1	-16.3%	-5.5%	-8.8	-24.9%	-15.1%	-0.1%
CC(=O)O[C@H]1C[C@@H]2CC[C@@H]3[C@H](CC[C@]4(C)C(=O)CC[C@@H]34)[C@@]2(C)C[C@@H]1OC(C)=O	?	.	.	1.7%	4.2%	.
CCOC(=O)c1sc(Nc2ccccc2Cl)nc1C	51.8%	.	63.9	.	.	.
COc1ccccc1-c1sc2cc3c(cc2c1-c1ccc(OCCN2CCCCC2)cc1)OCO3	?	.	-32.7	28.2µM*	11.2µM*	.
CN(C)CCNc1nc2sc3c(c2c(=O)n1-c1ccc(F)cc1)CCCCC3	-12.7%	?	45.4	-11.1%	-17.8%	?
Cc1ccn2c(Nc3ccc4c(c3)OCCO4)c(-c3ccc(C)o3)nc2c1	15.0%	?	25.5	-12.9%	-8.4%	-5.7%[46.1 µM]
